From ChEMBL document CHEMBL3433997, “St. Jude Leishmania screening dataset” (2016)

What was measured:
Type in all cases: functional
[1] = target: Solute carrier family 2, facilitated glucose transporter member 1 (Homo sapiens) (UniProt P11166); test: ST_JUDE_LEISH: Cytotoxicity at 2uM final concentration against transgenic Leishmania Mexicana promastigotes LmGLUT1 that are glucose transport deficient and complemented with the human glucose transporter GLUT1. Activity is measured by DNA content using SYBR green in vitro
Sequence of Solute carrier family 2, facilitated glucose transporter member 1 (Homo sapiens) (P11166 whole entry): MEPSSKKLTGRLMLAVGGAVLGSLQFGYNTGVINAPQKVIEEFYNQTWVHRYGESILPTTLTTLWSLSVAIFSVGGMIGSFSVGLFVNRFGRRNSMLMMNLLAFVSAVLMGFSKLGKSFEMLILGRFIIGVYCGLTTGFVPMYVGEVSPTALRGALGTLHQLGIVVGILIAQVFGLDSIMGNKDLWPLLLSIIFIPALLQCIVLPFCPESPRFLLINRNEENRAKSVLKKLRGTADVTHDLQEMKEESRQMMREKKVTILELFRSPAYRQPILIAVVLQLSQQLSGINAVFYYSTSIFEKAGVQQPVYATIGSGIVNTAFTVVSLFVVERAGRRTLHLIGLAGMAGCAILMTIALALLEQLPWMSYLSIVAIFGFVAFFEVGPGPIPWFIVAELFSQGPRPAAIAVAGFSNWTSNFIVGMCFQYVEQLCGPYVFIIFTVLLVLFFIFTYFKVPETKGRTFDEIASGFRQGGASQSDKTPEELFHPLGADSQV

[2] = target: Hexose transporter 1 (Plasmodium falciparum) (UniProt O97467); test: ST_JUDE_LEISH: Cytotoxicity at 2uM final concentration against transgenic Leishmania Mexicana promastigotes LmPfHT that are glucose transport deficient and complemented with the Plasmodium falciparum hexose transporter. Activity is measured by DNA content using SYBR green in vitro
[3] = target: Glucose transporter (Leishmania mexicana) (UniProt O61059); test: ST_JUDE_LEISH: Cytotoxicity at 2uM final concentration against transgenic Leishmania Mexicana promastigotes LmGT2 that are glucose transport deficient and complemented with the L. Mexicana glucose transporter 2. Activity is measured by DNA content using SYBR green in vitro

Work on `c1ccc(CNCc2ccc(-c3cccc(-c4nc5ccccc5[nH]4)c3)cc2)cc1` yielded an inhibition [1] of -1.6%, an inhibition [2] of -1.2% and an inhibition [3] of -1.62%.

`CCCCCCOc1ccc(C(=O)N[C@H]2CCN(CCCCCNC(=O)/C=C/c3ccc(Cl)c(Cl)c3)C2)cc1` gave an inhibition [1] of 0.31%, an inhibition [2] of -0.9% and an inhibition [3] of 1.12%.

Compound `CCCOc1cc2c(cc1OCCC)C(C=Cc1ccc(Cl)cc1Cl)=NC(C)C2` (stereo unspecified) has an inhibition [1] of 94.6%, an inhibition [2] of 96.7% and an inhibition [3] of 94.4%.

With `N#Cc1ccc(-c2cnc3ccc(NCCc4cccnc4)nn23)cc1` the inhibition [1] was -0.81%, the inhibition [2] was -0.84% and the inhibition [3] was 0.25%.

Work on `COc1cccc(C(=O)Nc2ccc(-c3nc4ccccc4[nH]3)cc2)c1` yielded an inhibition [1] of 3.48%, an inhibition [2] of 1.76% and an inhibition [3] of 0.31%.

`COc1ccc2c(c1)nc(CNC(=N)N)n2Cc1ccc(Cl)cc1` showed an inhibition [1] of 1.63%, an inhibition [2] of 1.08% and an inhibition [3] of 1.85%.

In the case of `CC(C)C[C@@H](NC(=O)NC1CCC(CCN2C3CCC2CC(OC(=O)C(CO)c2ccccc2)C3)CC1)C(O)(c1ccccc1)c1ccccc1` (stereo partly specified), the inhibition [1] is reported as 3.28%, the inhibition [2] is reported as 2.19% and the inhibition [3] is reported as 0.94%.

With `O=S(=O)(NCCN1CCCC1)c1cccc(-c2ccc(CNC3Cc4ccccc4C3)cc2)c1` the inhibition [1] was 30.3%, the inhibition [2] was 16.9% and the inhibition [3] was 8.14%.

`COc1ccc(-c2cnc3ccc(N4CCCC4)nn23)cc1OC` was tested, and the inhibition [1] was 0.89%, the inhibition [2] was 0.65% and the inhibition [3] was 2.83%.

In the case of `COc1ccccc1-n1c(SCC(=O)Nc2ccccc2F)nc2cccnc21`, the inhibition [1] is reported as 2.95%, the inhibition [2] is reported as 1.38% and the inhibition [3] is reported as 2.25%.

`COc1ccc(C2(CNCC(O)c3cccc([N+](=O)[O-])c3)CCCCC2)cc1OC` (stereo unspecified) showed an inhibition [1] of 1.34%, an inhibition [2] of 2.95% and an inhibition [3] of 0.33%.

`Cc1oc(-c2cccc(Oc3ccccc3)c2)nc1CN(Cc1cnn(C)c1)C(C)C` was tested, and the inhibition [1] was 1.56%, the inhibition [2] was 1.15% and the inhibition [3] was 1.83%.

With `O=C(O)C[C@H](NC(=O)[C@@H]1CCCN1C(=O)c1cccc(-c2ccc(Cl)c(Cl)c2)c1)C(=O)O` the inhibition [1] was 1.31%, the inhibition [2] was 0.14% and the inhibition [3] was 1.61%.

With `Nc1c2c(nc3ccc(NC(=O)c4ccccc4)cc13)CCCC2` the inhibition [1] was 3.15%, the inhibition [2] was 2.68% and the inhibition [3] was 4.86%.

`COc1c(C2CCN(CCCCNC(=O)C=Cc3cc4cc(Cl)ccc4o3)CC2)ccc2c1CCCC2` was tested, and the inhibition [1] was 2.11%, the inhibition [2] was 0.56% and the inhibition [3] was 0.08%.

With `CCNC(=O)Nc1ccc(-c2cnc(N)c(-c3nc4ccc(OC)cc4[nH]3)c2)cc1` the inhibition [1] was 3.5%, the inhibition [2] was 4.42% and the inhibition [3] was 3.1%.

For `c1ccc(CN2CCC(NCc3ccc(-c4cccc(CNC5CCCC5)c4)cc3)CC2)cc1`, the inhibition [1] was 15.8%, the inhibition [2] was 8.03% and the inhibition [3] was 0.89%.

`COc1nc2c(CCN3CC[C@@H](NCc4cc(C#N)c5c(c4)CCO5)[C@@H](O)C3)ccnc2cc1F` was tested, and the inhibition [1] was 7.43%, the inhibition [2] was 4.07% and the inhibition [3] was 0.66%.

For `O=C(Nc1ccc(OC2CCN(Cc3ccsc3)CC2)c(Cl)c1)c1ccco1`, the inhibition [1] was 2.93%, the inhibition [2] was 5.95% and the inhibition [3] was 4.7%.

`O=C(Nc1ccccc1N1CCOCC1)c1ncoc1-c1ccccc1C(F)(F)F` gave an inhibition [1] of 3.99%, an inhibition [2] of 2.36% and an inhibition [3] of 2.48%.

Compound `CCNc1cc(C)nc(Nc2ccc(C)cc2)n1` has an inhibition [1] of 25.8%, an inhibition [2] of 7.92% and an inhibition [3] of 5.86%.

`COc1cccc2c(NN=Cc3cccc(F)c3)ccnc12` showed an inhibition [1] of 3.44%, an inhibition [2] of 2.06% and an inhibition [3] of 1.75%.
